Active and inactive are the calls of the source. Unless noted, the rule behind the calls is not given here.
How the values were obtained:
[1] = circadian clock period modulators, cell-based, LOPAC library, luminescence reporter (AID 2774); details: circadian reporter cells, at 7 µM, actives lie on both sides;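 note: values are relative to mean of DMSO wells on each plate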
[2] = system: Hepatitis C virus NS3 helicase; experiment: HCV NS3 helicase inhibitors, primary screen, biochemical, fluorescence polarization, LOPAC1280 library (AID 687035; in the data active = inhibition above about 37%); details: Purified HCV NS3 helicase, Cy5-dT15 ssDNA binding fluorescence polarization; stronger effect = higher value; concentration not given here
[3] = Cy5 fluorescence quenching or enhancement artefacts, artefact control for HCV NS3 helicase inhibitor project, biochemical, LOPAC1280 (AID 687037); details: Cy5-DNA-NS3h complex fluorescence interference counterscreen
[4] = sensitizers of A549 cells to miR-34 induction, primary screen, imaging, A549 dox-inducible miR-34, nuclei and caspase counts (AID 1347080;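 active = compounds whose cell count with miR-34 switched on is under 0.7 times the count with it off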); details: A549 miR-34 inducible, Hoechst nuclei count, 48 h
[5] = phospholipid biosynthesis inhibitors in animal cells, primary screen, cell-based, LOPAC library, screen 4 (AID 1347384); details: phospholipid biosynthesis inhibition screen, at 10 µM
[6] = viability rescue of complex I mutant cybrids, primary screen, cell-based, galactose medium, ATP luminescence (AID 1645843;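 active = z-score of at least 1.8 in each of two replicates, scored against plate mean and spread of sample wells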;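 note: positive z means more ATP and so rescue of galactose-driven cybrid death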); details: complex I mutant cybrid cells, 72 h, stronger effect = higher value
[7] = liver-stage malaria parasite growth inhibition, primary screen, cell-based, HepG2, luciferase luminescence, HepG2 viability (AID 624349; in the data active = parasite load remaining mostly below about 12%, no sharp cut-off; inactive = mostly above about 10%;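 note: 100% = mean of DMSO negative control wells on the same plate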); details: P. berghei liver stage in HepG2, luciferase luminescence, concentration not given here; parasite load remaining: stronger effect = lower value; viability: measured here: HepG2 viability without parasites
[8] = stronger effect = lower value, cell number ratio, induced over uninduced
[9] = measured here: relative caspase fold change +Dox/-Dox
[10] = measured here: total cells with miR-34 induction, stronger effect = lower value
[11] = measured here: total cells without miR-34 induction

Compound | period change [1] | inhibition [2] | fluorescence ratio (interference) [3] | fold change [4, 8] | fold change [4, 9] | cell count [4, 10] | cell count [4, 11] | outcome [5] | z-score [6] | parasite load remaining [7] | viability [7]
CN1CCc2cc(NC(=O)Nc3cccnc3)ccc21 | 0.02 h (inactive) | -2% (inactive) | 1 (inactive) | 1.02 (inactive) | 2.86 | 10800 | 10700 | inactive | 1.34 (inactive) |  | 
NO | -0.195 h (inactive) | 1% (inactive) | 1 (inactive) | 1.15 (inactive) | 1.06 | 10000 | 8720 | inactive | 0.49 (inactive) |  | 
Nc1nc(Nc2ccccc2)nc2c1ncn2[C@@H]1O[C@H](CO)[C@H](O)C1O (stereo not given in full) | -0.07 h (inactive) | -4% (inactive) | 1 (inactive) | 0.974 (inactive) | 1.23 | 9660 | 9910 | inactive | 0.02 (inactive) |  | 
C[C@H](Cc1ccccc1)Nc1ncnc2c1ncn2[C@@H]1O[C@H](CO)[C@H](O)C1O (stereo not given in full) | -0.12 h (inactive) | -8% (inactive) | 1 (inactive) | 1.08 (inactive) | 0.57 | 9860 | 9130 | inactive | 1.45 (inactive) |  | 
O=[N+]([O-])c1ccc(CNc2nc(NCc3cccc(C(F)(F)F)c3)nc3nc[nH]c23)cc1 |  |  |  | 1.02 (inactive) | 2.13 | 7880 | 7740 | inactive | -0.05 (inactive) | 41.7% (inactive) | 142%
O[Si](CCCN1CCCCC1)(c1ccc(F)cc1)C1CCCCC1 (stereo not given) | -0.3 h (inactive) | -2% (inactive) | 1 (inactive) | 0.937 (inactive) | 1.64 | 8140 | 8690 | inactive | -0.95 (inactive) |  | 
COc1cc(C(O)CO)ccc1OS(=O)(=O)O (stereo not given) | -0.25 h (inactive) | -2% (inactive) | 1 (inactive) | 1.02 (inactive) | 1.08 | 10400 | 10200 | inactive | 0.025 (inactive) |  | 
C=C[C@H]1CN2CCC1C[C@H]2[C@H](O)c1ccnc2ccc(OC)cc12 (stereo not given in full) | -0.145 h (inactive) | -2% (inactive) | 1 (inactive) | 1.04 (inactive) | 1.02 | 8290 | 8000 | inactive | -1.04 (inactive) |  | 
O=C(O)C1CCNCC1 | -0.105 h (inactive) | -2% (inactive) | 1 (inactive) | 1.1 (inactive) | 0.954 | 10700 | 9760 | inactive | 0.31 (inactive) |  | 
O=C(O)/C=C/c1cnc[nH]1 | -0.135 h (inactive) | -2% (inactive) | 1 (inactive) | 1.01 (inactive) | 2.13 | 10700 | 10600 | inactive | 0.495 (inactive) |  | 
CC(=O)SC1CC2=CC(=O)CC[C@]2(C)C2CC[C@@]3(C)C(CC[C@@]34CCC(=O)O4)C12 (stereo not given in full) | 0.045 h (inactive) | -4% (inactive) | 1 (inactive) | 1.07 (inactive) | 1.82 | 7810 | 7280 | inactive | 1.24 (inactive) |  | 
CC1C(=O)N(C)C(=O)c2nc[nH]c21 (stereo not given) | 0.13 h (inactive) | -3% (inactive) | 0.9 (inactive) | 0.928 (inactive) | 1.21 | 9940 | 10700 | inactive | 0.22 (inactive) |  | 
CN1CCC2(CCN3CCc4c(oc5ccccc45)C3C2)N(C)C1=O (stereo not given) | 0.125 h (inactive) | 3% (inactive) | 1 (inactive) | 1.04 (inactive) | 0.751 | 7560 | 7300 | inactive | -0.87 (inactive) |  | 
Cc1cccc(C)c1OCC(N)C(C)C (stereo not given) | -0.08 h (inactive) | -3% (inactive) | 1 (inactive) | 1.09 (inactive) | 0.766 | 11200 | 10300 | inactive | -0.425 (inactive) |  | 
CC1CN(S(=O)(=O)c2cccc3cnccc23)CCN1 (stereo not given) | 0.475 h (inactive) | -6% (inactive) | 0.9 (inactive) | 1.09 (inactive) | 0.736 | 11600 | 10600 | inactive | 0.18 (inactive) |  | 
COc1ccc2c(c1)CCC1C2CC[C@@]2(C)C1CC[C@@H]2NCCCCCCN1C(=O)C=CC1=O (stereo not given in full) | -0.255 h (inactive) | 5% (inactive) | 0.8 (active) | 1.05 (inactive) | 1.05 | 9380 | 8930 | inactive | 0.035 (inactive) |  | 
Cc1nc(N=Nc2ccc(S(=O)(=O)O)cc2S(=O)(=O)O)c(COP(=O)(O)O)c(C=O)c1O | 0.055 h (inactive) | 0% (inactive) | 1 (inactive) | 0.994 (inactive) | 1.49 | 9390 | 9440 | inactive | 0.795 (inactive) |  | 
C#CC(N)CCC(=O)O (stereo not given) | 0 h (inactive) | -1% (inactive) | 1 (inactive) | 1.04 (inactive) | 2.03 | 10600 | 10100 | inactive | -0.17 (inactive) |  | 
COC1=C(OC)C(=O)c2ccccc2C1=O | -0.205 h (inactive) | -1% (inactive) | 1 (inactive) | 1.45 (inactive) | 1.7 | 1290 | 890 | inactive | -1.04 (inactive) |  | 

From PubChem BioAssay
